Sampled rows, rich in hits. Any-hit rate of the full collection: about 3.2%.
MEKK3 PB1 HTS = modulators of MEKK3-MEK5 PB1 binding, primary screen, biochemical, wildtype MEKK3, multiplex bead flow cytometry, Alexa488-MEK5; AID 1529, 2009; binding response (% of control), % at 10 µM; Mitogen-activated protein kinase kinase kinase 3 (Homo sapiens), Q99759; bead-based flow cytometry, Alexa488-MEK5 binding to MEKK3; actives lie on both sides; 0 = blocked by unlabeled MEK5, 100 = vehicle; hit rate 1.4% among 290,000;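 active means binding response more than 3 SD above or below the average of its plate-row segment, actives on both sides; inconclusive means wells at one plate position flagged as instrument error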;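 further: Alexa488 bead fluorescence after subtracting the streptavidin-only scavenger bead signal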
Target sequence (Q99759 whole entry, looked up): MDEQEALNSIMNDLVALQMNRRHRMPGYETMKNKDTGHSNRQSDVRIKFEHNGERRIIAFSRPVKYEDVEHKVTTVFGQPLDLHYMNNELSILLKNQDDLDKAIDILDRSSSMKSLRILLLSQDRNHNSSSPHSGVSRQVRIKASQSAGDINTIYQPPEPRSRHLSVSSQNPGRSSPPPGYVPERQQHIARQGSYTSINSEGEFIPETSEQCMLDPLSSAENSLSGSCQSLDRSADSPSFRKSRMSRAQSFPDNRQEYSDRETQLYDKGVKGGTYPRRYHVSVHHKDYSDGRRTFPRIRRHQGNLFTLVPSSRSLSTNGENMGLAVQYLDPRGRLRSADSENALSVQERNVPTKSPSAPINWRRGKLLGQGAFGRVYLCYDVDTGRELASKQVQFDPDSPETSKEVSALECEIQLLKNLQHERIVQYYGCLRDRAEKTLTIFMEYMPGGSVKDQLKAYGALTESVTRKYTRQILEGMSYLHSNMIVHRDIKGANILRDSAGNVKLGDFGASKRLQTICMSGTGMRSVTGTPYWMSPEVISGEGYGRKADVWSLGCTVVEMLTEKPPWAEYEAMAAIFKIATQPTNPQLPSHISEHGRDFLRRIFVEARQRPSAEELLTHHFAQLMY
MEKK2 WT-MEK5 = modulators of MEK5 binding to wildtype MEKK2, primary screen, biochemical, multiplex bead flow cytometry, Alexa488-MEK5. Mitogen-activated protein kinase kinase kinase 2 (Homo sapiens), Q9Y2U5. Alexa488-MEK5 binding to MEKK2 WT; actives lie on both sides. binding response (% of control), % at 10 µM. hit rate 1.1% among 290,000. AID 1531, 2009; in the data active means binding response below about 67% or above about 130%; inconclusive means no clear call, values can overlap the other calls; inactive means in between
SKN-1 inh = suppressors of acrylamide-induced Pgst-4::GFP reporter in worms, primary screen, SKN-1 inhibitor project, whole organism, uHTS, GFP/RFP fluorescence ratio, strain VP596; C. elegans VP596 Pgst-4::GFP/RFP ratio, 24 h; inhibition, % at 21.8 µM; hit rate 0.49% among 360,000; AID 624304, 2012;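 active means interference check ratio from 0.5 to 1.5 plus GFP to RFP signal ratio inhibition reaching or exceeding a fixed threshold, cut at about 30% in these data, passing the limit was not always enough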
NRP1-CendR mod = modulators of CendR peptide binding to NRP-1, primary screen, biochemical, fluorescence polarization, uHTS. Neuropilin-1 (Homo sapiens), O14786. FAM-RPARPAR peptide binding to NRP-1. AID 602438, 2012. hit rate 0.85% among 360,000. inhibition, % at 25 µM;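 active means inhibition or corrected inhibition above about 18%, plus a signal ratio from 0.5 to 1.5, limit read from the data, passing the limit was not always enough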
MEKK2 mut-MEK5 = MEK5 binding signal on mutant MEKK2 PB1, primary screen, biochemical, multiplex bead flow cytometry, Alexa488-MEK5; hit rate 0.35% among 290,000; Alexa488-MEK5 binding to MEKK2 mutant; percent response, % at 10 µM; in the data active means percent response above about 24%, passing the limit was not always enough
Active calls of the source: *; ? = inconclusive; nt = no result given; [ ] = remark or other dose.

SMILES	MEKK3 PB1 HTS	MEKK2 WT-MEK5	SKN-1 inh	NRP1-CendR mod	MEKK2 mut-MEK5
C/C(=C\c1ccc(N(C)C)cc1)[N+](=O)[O-]	nt	nt	42*	-2	nt
Cc1cccc(N=Nc2ccc(N(C)C)cc2)c1	103	105	18	8	-1
O=C1NC(=S)N(C2CC2)C(=O)/C1=C/c1ccc2c(c1)CCN2CCCCl	94	104	41*	-54	8
CCOC(=O)c1c(N)n(CCCOC(=O)c2ccco2)c2nc3ccccc3nc12	101	99	35*	-4	-5
O=C(NC(=O)c1c(F)cccc1F)Nc1cc(Cl)c(F)c(Cl)c1F	98	?	-5	6	-38
COc1ccc(/C=C/C2=CCN(C)CC2)cc1	94	104	22	0	-3
C[C@]12CCC3C(CC[C@H]4C[C@@H](O)CC[C@]34C)C1C[C@@H](Br)[C@H]2O (some centres not stated)	nt	nt	17	-4	nt
O=C(NN=Cc1ccc(N(CCCl)CCCl)cc1)c1cccnc1	nt	nt	-2	7	nt
COc1ccc(CCN)cc1S(N)(=O)=O	nt	nt	9	12	nt
NC(Cc1ccccc1)c1nc(-c2ccccc2)no1 (configuration not stated)	92	93	-9	16	-11
COC(=O)C1=C(c2cc3ccccc3s2)C[C@@H]2CC[C@H]1N2C(=O)NC1CCCCC1	106	106	6	5	2
CCC(=O)OC1CCC2C3CCC4CC(=O)C=CC4(C)C3CCC12C (configuration not stated)	nt	nt	20	6	nt
CC(=O)OC1CCC2(C)C3CCC4(C)C(OC(C)=O)CCC4C3C(C)C2(O)C1 (configuration not stated)	nt	nt	-11	15	nt
COC(=O)C1=C(c2ccccc2OCc2ccccc2)C[C@@H]2CC[C@H]1N2C(=O)NCc1ccc(F)cc1	nt	nt	8	22*	nt
CN(C)c1ccc(/C=C/[N+](=O)[O-])cc1	97	89	40*	-18	-4
Cc1ccc(C2C(=O)NC(=O)NC2=O)cc1	nt	nt	13	9	nt
Cc1cc(OC(=O)c2ccco2)c2c3c(c(=O)oc2c1)CCCC3	102	101	-8	5	-2
COC(=O)C1=C(c2cccc(OC)c2OC)C[C@@H]2CC[C@H]1N2C(=O)NCc1ccc(F)cc1	114	112	11	27*	6
COc1ccc(OC)c(N=Cc2c(O)[nH]c(=O)[nH]c2=O)c1	93	99	22	-53	-1
CN(C)c1ccc(C=C2C(=O)NC(=O)NC2=O)cc1	nt	nt	13	-7	nt
CC1=Nc2ccccc2/C1=C/c1c(O)[nH]c(=O)[nH]c1=O	98	99	36*	-6	2
COc1ccc(-[n+]2c(-c3ccccc3)cc(-c3ccc(C)cc3)cc2-c2ccccc2)cc1	105	123	2	-6	10
CN1C(=O)C(=Cc2cn(CC(=O)N3CCCCC3)c3ccccc23)C(=O)N(C)C1=O	101	99	41*	-7	-1
Cc1ccc(-[n+]2c(Cc3nn(-c4ccccc4)c(C)[n+]3-c3ccc(C)cc3)nn(-c3ccccc3)c2C)cc1	nt	nt	6	27*	nt
O=C(NCCN1CCC2(CC1)C(=O)NCN2c1cccc(F)c1)c1ccc2ccccc2c1	nt	nt	16	-3	nt
O=C(Nc1ccc(Cl)cc1C(=O)c1ccccc1)c1ccccc1	nt	nt	2	25*	nt
CCN1C(=O)/C(=C/c2ccc3c(c2)CCN3CCCCl)C(=O)NC1=S	96	68	23	-67	-4
C[n+]1c(-c2ccccc2)cc(CCCCc2cc(-c3ccccc3)[n+](C)c(-c3ccccc3)c2)cc1-c1ccccc1	108	9.0*[inhibitor]	10	-35	56*
COc1ccc(N2C(=O)/C(=C/c3ccc(C)o3)C(=O)NC2=S)cc1	97	91	3	-178	-3

High-throughput results deposited in PubChem by several laboratories.
